# Env fusion inh – inhibitors of HIV-1 Env-driven cell-cell fusion, primary screen, HeLa-JRFL effector, CEM21 target cells, luciferase. inhibition, % at 12.3 µM. actives 1.1% (n = 360,000). AID 651610, 2012;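 active = mean replicate inhibition score of at least 50 and every replicate individually at or above 50; inconclusive = only one of the two criteria met; inactive = mean below 50 and not all replicates reaching 50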
# LMP1 NFkB inh – EBV LMP1-driven NF-kappaB luciferase reporter inhibitors, primary screen, cell-based, luminescence, single point; actives 0.69% (n = 350,000); AID 504558, 2011; LMP1-induced NF-kappaB luciferase reporter cells; inhibition, % at 12.5 µM; in the data active = inhibition above about 41%; inconclusive = no clear call, values can overlap the other calls
# N-glyco inh – increase of ERlucT glycosylation luciferase signal, primary screen, N-linked glycosylation inhibitor project, D54 ERlucT cells, luminescence, set 2 | D54 ERlucT glycosylation luciferase reporter, 24 h; percent of 100 nM tunicamycin response | reporter increase, % at 12.5 µM | actives 0.23% (n = 360,000) | AID 588692, 2011;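 active = mean luciferase reporter signal, scaled so untreated is 0 and the glycosylation-blocking control 100, at or above a set limit in every replicate; inconclusive = mean reaches the limit but not every replicate does; inactive = mean below the limit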;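 note: luciferase carries N-glycosylation sites so blocking glycosylation raises the light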
# Shn3 3UTR inh – reduction of Shn3 3'UTR firefly luciferase signal, primary screen, Schnurri-3 inhibitor project, cell-based, Clone20 osteoblasts, set 2 | Clone20 osteoblast Shn3 3'UTR firefly luciferase, 24 h | inhibition, % at 12.5 µM | actives 0.52% (n = 360,000) | AID 588674, 2011;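 active = mean inhibition of at least 75% with every replicate also reaching 75%; inconclusive = mean inhibition at least 75% but some replicate below; inactive = mean inhibition below 75%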
# PAX8 inh HTS – inhibitors of PAX8-driven TPO luciferase reporter, primary screen, RMG-I cells, single concentration. SteadyGlo, 24 h. inhibition, % at 12.6 µM. actives 1.2% (n = 360,000);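 active = mean replicate inhibition at least 60% with every replicate also reaching 60%; inconclusive = only one of the two criteria is met; inactive = mean below 60% and not all replicates reaching 60%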;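 note: luciferase light reporting Pax8 driven TPO promoter activity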
# NSD2 inh – NSD2 histone methyltransferase inhibitors, primary screen, biochemical, AlphaScreen, single concentration, set 2 | Histone-lysine N-methyltransferase NSD2 (Homo sapiens), O96028 | NSD2 peptide methylation, 120 min | AID 743445, 2014 | actives 0.54% (n = 310,000) | inhibition, % at 12.5 µM; in the data active = inhibition above about 50%
# Target sequence (O96028 whole entry, looked up): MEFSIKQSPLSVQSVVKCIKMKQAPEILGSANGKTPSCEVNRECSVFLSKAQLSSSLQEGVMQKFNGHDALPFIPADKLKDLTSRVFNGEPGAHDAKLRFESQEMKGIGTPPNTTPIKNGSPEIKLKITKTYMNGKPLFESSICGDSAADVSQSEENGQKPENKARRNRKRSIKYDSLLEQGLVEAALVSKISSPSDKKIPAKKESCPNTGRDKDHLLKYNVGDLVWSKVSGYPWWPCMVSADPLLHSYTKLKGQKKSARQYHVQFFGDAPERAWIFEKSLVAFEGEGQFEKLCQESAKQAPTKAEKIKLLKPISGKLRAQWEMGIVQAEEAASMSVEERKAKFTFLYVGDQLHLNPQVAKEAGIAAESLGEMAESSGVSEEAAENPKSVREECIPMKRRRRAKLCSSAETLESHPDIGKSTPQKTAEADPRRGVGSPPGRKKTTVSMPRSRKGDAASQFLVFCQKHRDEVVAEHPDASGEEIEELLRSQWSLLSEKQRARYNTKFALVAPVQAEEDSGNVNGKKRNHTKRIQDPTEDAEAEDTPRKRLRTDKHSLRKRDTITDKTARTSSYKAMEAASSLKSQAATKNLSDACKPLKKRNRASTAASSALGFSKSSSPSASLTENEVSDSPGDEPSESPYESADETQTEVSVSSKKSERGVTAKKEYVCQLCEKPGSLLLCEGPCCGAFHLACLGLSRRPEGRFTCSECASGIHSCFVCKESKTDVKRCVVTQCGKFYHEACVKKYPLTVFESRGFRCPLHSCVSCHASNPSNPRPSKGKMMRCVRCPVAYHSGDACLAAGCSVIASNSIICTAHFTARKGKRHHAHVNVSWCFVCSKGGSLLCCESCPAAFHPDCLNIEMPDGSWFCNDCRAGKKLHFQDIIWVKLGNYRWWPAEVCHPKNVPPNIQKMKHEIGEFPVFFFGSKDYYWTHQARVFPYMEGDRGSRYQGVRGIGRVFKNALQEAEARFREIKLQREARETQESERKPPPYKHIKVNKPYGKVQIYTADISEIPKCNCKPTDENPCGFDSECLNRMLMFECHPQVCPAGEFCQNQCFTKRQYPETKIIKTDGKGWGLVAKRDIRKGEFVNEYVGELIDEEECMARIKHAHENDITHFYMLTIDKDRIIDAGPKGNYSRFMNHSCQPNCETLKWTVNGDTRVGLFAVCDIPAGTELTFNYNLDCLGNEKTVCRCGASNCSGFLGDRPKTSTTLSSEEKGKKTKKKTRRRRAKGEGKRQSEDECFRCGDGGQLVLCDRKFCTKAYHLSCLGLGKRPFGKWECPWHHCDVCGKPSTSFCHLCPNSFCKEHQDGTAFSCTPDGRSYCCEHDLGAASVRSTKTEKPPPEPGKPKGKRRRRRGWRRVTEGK
# AlphaScreen art – AlphaScreen signal interference with preloaded methylated product, dose response, artefact control for NSD2 inhibitor project, biochemical, cherry-picked samples | shares compounds with NSD2 inh | AlphaScreen artifact counterscreen, preloaded methylated H4 peptide | AC35, µM (highest dose often 10 µM) | actives 9.4% (n = 1,500); call rule not given here
# Numbers stand for hits; . = inactive; ? = inconclusive; / = not tested or not shown. Hits are enriched below; roughly 2.8% of the tested compounds scored in any of these assays.
SMILES,Env fusion inh,LMP1 NFkB inh,N-glyco inh,Shn3 3UTR inh,PAX8 inh HTS,NSD2 inh,AlphaScreen art
Cc1ccccc1NCC(=O)Nc1cc(S(=O)(=O)N2CCCCC2)ccc1C,.,.,.,.,.,56.6,.
C[C@H](CO)N1C[C@H](C)[C@H](CN(C)S(=O)(=O)c2ccc(F)cc2)Oc2c(NC(=O)Nc3ccc(C(F)(F)F)cc3)cccc2C1=O,.,/,/,/,.,/,/
CCC(=O)NC[C@H]1[C@@H](c2ccc(-c3ccccc3)cc2)[C@@H](CO)N1C(=O)C1CC1,/,/,/,/,.,/,/
N#Cc1c(Cl)nc2c(c1C#N)CCCC2,.,.,.,.,.,61.0,.
Cc1ccc(S(=O)(=O)/N=C2\C=C(Nc3cccc(C(=O)O)c3)C(=O)c3ccccc32)cc1,.,.,.,.,.,171.8,.
CCOc1ccc2[nH]c3c(NCCN(CC)CC)ncnc3c2c1,.,.,.,.,.,103,.
N#Cc1cc(-c2ccccc2)nnc1Oc1ccccc1Cl,/,.,.,.,/,71,.
Nc1ncc(-c2ccccc2)n1CC1CCCO1 (stereo not drawn),.,.,.,.,/,123.3,.
CC(C)C1Nc2ccc(C(=O)O)cc2C2C=CCC21 (stereo not drawn),.,.,.,.,.,58.2,.
COC(=O)c1ccc(/C=C/C(=O)c2ccc(OC)cc2)cc1,/,.,.,.,/,.,/
Cc1ccccc1S(=O)(=O)N[C@@H]1CC[C@H](CCNS(=O)(=O)c2cccc(F)c2)O[C@H]1CO,.,/,/,/,.,/,/
CC(C)NC1CCC(Nc2ccnc3cc(Cl)ccc23)CC1 (stereo not drawn),.,.,.,.,.,81.2,.
COc1ccc(CC(=O)NC2CCCCCC2)c(OC)c1,.,.,.,.,.,77,.
COc1ccc(C(=O)Cc2nnc(C)s2)cc1,/,.,.,.,/,69,.
CCCNC(=O)N1CC(=O)N2[C@H](CO)[C@@H](c3ccc(C#Cc4cccc(F)c4)cc3)[C@@H]2C1,/,/,/,/,.,/,/
Cc1ccc(NC(=O)C[n+]2ccn(C3=C([O-])c4ccccc4C3=O)c2)cc1,.,.,.,.,.,89.2,.
Nc1c2c(=O)oc(-c3ccccc3)cc2nn1-c1ccccc1,.,.,.,.,/,126,.
COCCn1c(C)cc(C(=O)COC(=O)c2cccnc2SC)c1C,.,.,.,.,.,.,/
O=C(CCN1C(=O)/C(=C\c2ccco2)SC1=S)Nc1ccc(C(=O)O)c(O)c1,.,/,.,.,.,111.1,.
CCN(CC)CCCNc1cc(C(F)(F)F)c(C#N)c2nc3ccccc3n12,.,.,.,.,.,55.6,.
CCOC(=O)C(Oc1ccc2c(-c3ccc(OC)cc3)cc(=O)oc2c1C)c1ccccc1 (stereo not drawn),.,.,.,.,/,53.2,.
CC(=O)NC1=NN(C(C)=O)C(C)(c2cccc([N+](=O)[O-])c2)S1 (stereo not drawn),.,.,.,.,.,99,.
CC1(C)CC(NC(=O)CCc2nnc(CCCCc3ccccc3)o2)CCO1 (stereo not drawn),.,.,.,.,.,.,/
COc1ccc(C)cc1NCc1ccc(OC)c(C)c1OC,.,.,.,.,.,80,.
CCn1c(C)cc(=S)c2ccccc21,.,.,.,.,.,104.4,.
SMILES,Env fusion inh,LMP1 NFkB inh,N-glyco inh,Shn3 3UTR inh,PAX8 inh HTS,NSD2 inh,AlphaScreen art
Cc1cc(Cl)ccc1OCC(=O)N1CCCCC1,/,.,.,.,/,.,/
CC12CCC(C)(c3nc4ccccc4nc31)C2(C)C,.,.,.,.,.,52.7,.
COc1ccccc1N1CCN(C2CCN(C(=O)c3cccc(F)c3)CC2)CC1,.,.,.,.,.,59,.
O=C(Nc1nnc(SCc2ccc(F)cc2)s1)c1ccccn1,.,45.0,.,.,.,65.1,.
CCN(CC)CCCNc1nc2ccccc2c2[nH]c3ccc(OC)cc3c12,.,.,.,92,99,56,.
CCCCOC(=O)Cn1c(=O)n(CC(=O)OCCCC)c2ccccc21,/,.,.,.,/,.,/
Cc1c(C(=O)N2CCN(c3ccc(F)cc3)CC2)sc2ncnc(N3CCN(c4ccccn4)CC3)c12,.,.,.,.,.,58.9,.
COc1ccc(NC(=O)c2ccc(F)c(F)c2)c2ccccc12,.,.,.,.,.,53.6,.
COc1ccc2c3c(n(C)c2c1)[C@H](CO)N(Cc1ccccc1)CC31CN(C(=O)Nc2cccc(F)c2)C1,.,/,/,/,/,/,/
CCc1nnc(NC(=O)c2ccc3ccccc3n2)s1,.,.,.,.,.,78,.
CC(Nc1cccc2ccccc12)C(=O)N/N=C/c1ccc([N+](=O)[O-])cc1 (stereo not drawn),.,.,.,.,.,.,/
Cc1ccccc1-c1ccc([C@H]2[C@@H](CO)N3C(=O)CN(C(=O)c4ccccn4)C[C@@H]23)cc1,/,/,/,/,.,/,/
C[C@@H]1CCCCO[C@@H](CN(C)Cc2ccc(C(=O)O)cc2)[C@H](C)CN([C@H](C)CO)C(=O)c2cc(NC(=O)Nc3ccc(C(F)(F)F)cc3)ccc2O1,.,/,/,/,.,/,/
Cn1c(CSCc2ccccc2)nnc1SCC(=O)Nc1nccs1,.,.,.,.,.,120,.
C[C@H](CO)N1C[C@H](C)[C@@H](CN(C)Cc2cccnc2)Oc2ncc(C#CCc3ccccc3)cc2C1=O,.,/,/,/,/,/,/
O=C(C[C@H]1C[C@H]2c3cc(NC(=O)CC4CC4)ccc3O[C@H]2[C@H](CO)O1)NCc1ccc(Cl)cc1,.,/,/,/,.,/,/
C[C@@H]1CN([C@@H](C)CO)C(=O)c2cc(C#CC3(O)CCCC3)cnc2O[C@H]1CN(C)C(=O)C1CC1,.,/,/,/,/,/,/
O=C(Nc1ccc(N2CCN(C(=O)c3ccccc3)CC2)c(Cl)c1)c1ccco1,/,.,.,.,/,.,/
C[C@@H]1CN([C@@H](C)CO)C(=O)c2cc(NC(=O)Nc3ccc(C(F)(F)F)cc3)ccc2O[C@@H](C)CCCCO[C@@H]1CN(C)C(=O)NC1CCCCC1,.,/,/,/,.,/,/
COCC(=O)N1C[C@H](C)[C@H](OC)CN(C)C(=O)c2cc(NC(=O)NC(C)C)ccc2OC[C@@H]1C,.,/,/,/,.,/,/
COc1ccc(NC(=O)Nc2ccc3c(c2)[C@H]2C[C@H](CC(=O)NCc4ccncc4)O[C@H](CO)[C@H]2O3)cc1,.,/,/,/,.,/,/
CCCC(=O)Nc1ccc2c(c1)C(=O)N(C)C[C@@H](OC)[C@@H](C)CN(Cc1nccs1)[C@H](C)CO2,.,/,/,/,.,/,/
CC(C)(C)C1CCC2(CC1)C(Nc1cccc(C(F)(F)F)c1)=NC(=S)N2CC#N (stereo not drawn),.,.,.,.,/,64,.
COc1ccc(NS(=O)(=O)c2ccc3c(c2)[C@H]2C=CC[C@H]2[C@@H](c2ccc(C(=O)O)cc2)N3)cc1,.,.,.,.,.,55,.
O=C(Nc1cccc(O)c1)c1ccc(Br)cc1,/,.,.,.,/,67.4,.
c1ncc(-c2ccc(C3[C@@H]4CN(Cc5ccc6c(c5)OCO6)C[C@H]3N4)cc2)cn1 (stereo partly drawn),/,/,/,/,.,/,/
